The values below come from PubChem BioAssay (NCI).

Test systems include NCI-H23 lung; NCI-H226 lung; NCI-H322M lung; HOP-62 NSCLC; NCI-H460 lung; HOP-92 NSCLC; NCI-H522 lung; A549/ATCC NSCLC; 786-0 renal; COLO 205 colon; DU-145 prostate; K-562 leukemia; MALME-3M melanoma; MDA-MB-231 breast; RXF 393 renal; SF-268 CNS; SF-295 CNS; SF-539 CNS; UACC-257 melanoma; M14 melanoma.
Holding throughout (experiment): NCI-60 one-dose screen, 48 h (100 = growth as untreated, 0 = no growth, -100 = all killed)
Common to all, as to conditions: 10 µM unless noted

Molecules are shown by their SMILES. About 83,000 compounds went through this panel and 20% of them were active in at least one assay; those are over-represented in the sample as a whole.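 Percent growth is the endpoint: 0 to 100 indicates growth inhibition (40 means 60% inhibition), 0 means no net growth, and negative values indicate cell death.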 Unmarked numbers belong to inactive results. Activity calls are given as the source filed them. Rule for the calls: active = growth percent below 10; inactive = the rest.

For the compound `COc1ccc(/C=N/C2=C(C#N)C(c3ccc(OC)cc3)c3ccc4ccccc4c3O2)cc1` (stereo not given), the growth in the assay with NCI-H23 lung was 75.5%; in the assay on NCI-H226 lung, 74.5%; in the assay on NCI-H322M lung it was 97.6%; in the assay on HOP-62 NSCLC, 67%; with NCI-H460 lung it was 75.6%; in the assay with HOP-92 NSCLC it was 70.3%. Besides, the growth in the assay with NCI-H522 lung is 45.5%; in the assay with A549/ATCC NSCLC it was 83.7%; in the assay on 786-0 renal it was 95.1%; with COLO 205 colon it was 102%; in the assay with DU-145 prostate, 97.7%; in the assay with K-562 leukemia, 23.4%. Also, the growth in the assay with MALME-3M melanoma was 74.2%; in the assay with MDA-MB-231 breast it was 53.5%; in the assay on RXF 393 renal, 84.8%; in the assay with SF-268 CNS, 77.2%; in the assay with SF-295 CNS it was 88.6%; with SF-539 CNS it was 79.5%. In addition, the growth in the assay on UACC-257 melanoma was 92.1%; in the assay on M14 melanoma, 69.7%.

As to `OC(COc1ccccc1Cl)COc1ccccc1Cl`, the growth in the assay on NCI-H23 lung was 94.1%; in the assay with NCI-H226 lung, 95.3%; in the assay on NCI-H322M lung it was 110%; with HOP-62 NSCLC, 117%; in the assay on NCI-H460 lung it was 107%; in the assay on HOP-92 NSCLC it was 102%. The growth in the assay with NCI-H522 lung is 88.3%; in the assay on A549/ATCC NSCLC it was 93.2%; with 786-0 renal it was 103%; in the assay with COLO 205 colon it was 112%; in the assay with DU-145 prostate, 116%; in the assay with K-562 leukemia, 100%. Also, the growth in the assay on MALME-3M melanoma was 96.8%; with MDA-MB-231 breast, 101%; in the assay on RXF 393 renal it was 96.7%; in the assay with SF-268 CNS it was 97.3%; in the assay with SF-295 CNS, 104%; with SF-539 CNS, 95.5%. In addition, the figures for the growth with UACC-257 melanoma and with M14 melanoma were 120% and 93.2%, respectively.

`NCCCNc1nc2ccccc2c2c(=O)c3cccc(Cl)c3sc12`: the growth was 44.7% in the assay on NCI-H23 lung; 59.6% with NCI-H226 lung; 22.4% with NCI-H322M lung; 19.3% with HOP-62 NSCLC; -75% (active) in the assay with NCI-H460 lung; 38.1% with HOP-92 NSCLC. The growth was -48.5% (active) in the assay on NCI-H522 lung; -2.55% (active) with A549/ATCC NSCLC; 33.6% in the assay on 786-0 renal; -50.6% (active) in the assay with COLO 205 colon; -14.3% (active) in the assay on DU-145 prostate; -21.1% (active) in the assay on K-562 leukemia. In addition, the growth was 41.6% with MALME-3M melanoma; -18.3% (active) in the assay on MDA-MB-231 breast; 29.5% in the assay on RXF 393 renal; 26.5% in the assay with SF-268 CNS; 26.8% in the assay with SF-295 CNS; 66.3% in the assay on SF-539 CNS. In addition, the growth in the assay with UACC-257 melanoma was 72.8%; with M14 melanoma, -46.4% (active).

For the compound `CN1CCN(CC(=O)Nc2nc(-c3cccc(NS(=O)(=O)c4cccc5c(N(C)C)cccc45)c3)cs2)CC1`, the growth in the assay on NCI-H23 lung is 57.6%; with NCI-H226 lung it was 75.2%; in the assay with NCI-H322M lung, 105%; in the assay on HOP-62 NSCLC it was 85.9%; in the assay on NCI-H460 lung it was 55.7%; with HOP-92 NSCLC, 57.6%. The growth in the assay with NCI-H522 lung was 67.7%; in the assay with A549/ATCC NSCLC, 72.5%; with 786-0 renal it was 79.5%; with COLO 205 colon, 76.9%; in the assay on DU-145 prostate, 81.3%; in the assay with K-562 leukemia, 9.93% (active). Besides, the growth with MALME-3M melanoma was 84%; in the assay with MDA-MB-231 breast it was 50.3%; in the assay on RXF 393 renal it was 70.4%; in the assay on SF-268 CNS it was 76.9%; in the assay with SF-295 CNS, 62.1%; in the assay with SF-539 CNS, 75.6%. The growth in the assay on UACC-257 melanoma is 91.2%; with M14 melanoma, 102%.

As for `C=CCOC1=CC(=O)c2ccccc2C1=O`, the growth with NCI-H23 lung was 50.6%; in the assay with NCI-H226 lung it was 100%; with NCI-H322M lung, 91.6%; with HOP-62 NSCLC, 95.6%; in the assay on NCI-H460 lung, 105%; in the assay on HOP-92 NSCLC, 114%. The growth was 74% in the assay with NCI-H522 lung; 91.4% in the assay on A549/ATCC NSCLC; 102% in the assay with 786-0 renal; 110% in the assay with COLO 205 colon; 59.9% with DU-145 prostate; 26.8% in the assay on K-562 leukemia. The growth with MALME-3M melanoma is 69%; in the assay with MDA-MB-231 breast, 77.3%; in the assay with RXF 393 renal it was 111%; with SF-268 CNS it was 82%; with SF-295 CNS, 98.1%; in the assay on SF-539 CNS it was 116%. The growth with UACC-257 melanoma is 55.8%; in the assay on M14 melanoma, 79.5%.

With `CC1=NOC(=O)/C1=C\c1ccc(O)cc1`, the growth with NCI-H23 lung was 102%; in the assay on NCI-H226 lung, 108%; in the assay on NCI-H322M lung it was 95.2%; with HOP-62 NSCLC it was 99.5%; in the assay with NCI-H460 lung, 109%; in the assay on HOP-92 NSCLC it was 101%. Also, the growth was 97.5% in the assay on NCI-H522 lung; 97.4% in the assay with A549/ATCC NSCLC; 101% in the assay on 786-0 renal; 109% in the assay on COLO 205 colon; 111% in the assay with DU-145 prostate; 98.2% in the assay on K-562 leukemia. In addition, the growth is 100% in the assay with MALME-3M melanoma; 95.1% in the assay on MDA-MB-231 breast; 115% in the assay with RXF 393 renal; 98.4% in the assay with SF-268 CNS; 99.6% in the assay with SF-295 CNS; 98.8% in the assay with SF-539 CNS. Moreover, the values for the growth in the assay on UACC-257 melanoma and in the assay on M14 melanoma were 101% and 103%, respectively.

As to `CCCCCCCCCCCC(c1ccccc1)[N+](C)(C)C` (stereo not given), the growth is 15.7% in the assay with NCI-H23 lung; 21% with NCI-H226 lung; 57.3% in the assay with NCI-H322M lung; 16.9% with HOP-62 NSCLC; 16.4% in the assay on NCI-H460 lung; -16.5% (active) in the assay on HOP-92 NSCLC. Also, the growth in the assay with NCI-H522 lung is 5.04% (active); in the assay with A549/ATCC NSCLC, 28.2%; in the assay with 786-0 renal, 20.5%; in the assay with COLO 205 colon, -74.7% (active); in the assay on DU-145 prostate, 39.8%; in the assay with K-562 leukemia, 19%. For the same compound, the growth with MALME-3M melanoma was 5.27% (active); with MDA-MB-231 breast it was 21.1%; in the assay on RXF 393 renal, -61% (active); in the assay on SF-268 CNS, 13.2%; with SF-295 CNS it was 55.1%; in the assay with SF-539 CNS, 15.8%. Also, the growth was 20% in the assay with UACC-257 melanoma and 11.2% in the assay on M14 melanoma.
